The list is not random: actives were taken first. Their share in the collection is about 18%.
IL1B secr inh – blocks inflammasome-driven IL-1 beta release; THP-1 LPS/ATP IL-1B secretion, AlphaLISA, 16 h; stronger effect = lower value; activity change, % at 57.5 µM; 360,000 compounds, 4.7% hits; in the data active = activity change below about -50%; inconclusive = mostly about -30% to -49%
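THP-1 cells pretreated 1 hr with compounds (up to 57.5 uM final), then stimulated with LPS (250 ng/mL final) plus ATP (1.25 mM final); secreted IL-1B measured by AlphaLISA after 16 hr, decreased signal indicating inhibition.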
TDP1 cell CPT – growth inhibition of DT40 Tdp1-/-;hTDP1 cells with camptothecin (screen for TDP1 inhibitors); Potency, µM (doses to about 46.2 µM), for the others: at the top dose activity change, negative = growth inhibition, actives largely listed as inhibitors; 420,000 compounds, 12% hits; chicken DT40 Tdp1-/-;hTDP1 cells + 20 nM CPT, ATP luminescence, 48 h; note: potency is the fitted concentration of half-maximal effect; nearly all actives have a fitted effect of over 55% in size
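Chicken DT40 Tdp1-/- cells stably complemented with human TDP1 were seeded at 400 cells/well in medium containing 20 nM camptothecin, exposed to pin-transferred compounds, and grown at 37 °C for at least 48 hr. Viability was read as ATP luminescence.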
Gal4-VP16 FLuc – inhibits Gal4-VP16 luciferase reporter, ROR gamma counter-screen; Drosophila S2 Gal4-VP16 UAS-luciferase, luminescence, 20 h; Potency, µM (titrated, usually from 53.6 µM), inactives show at the top dose activity, negative = inhibition, most hits filed as inhibitors; 310,000 compounds, 3.5% hits;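 note: Gal4-VP16 expression switched on by copper sulfate through the metallothionein promoter; potency is the fitted concentration of half-maximal effect; nearly all actives have a fitted effect of over 50% in size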
RORg inh – blocks mouse ROR gamma transcriptional activity; Potency, µM (highest dose often 53.6 µM), inactives show at the highest dose activity change, negative = inhibition, actives largely listed as inhibitors; Drosophila S2 Gal4-RORgamma UAS-luciferase reporter, 20 h; 310,000 compounds, 5.4% hits; note: potency is the fitted concentration of half-maximal effect; nearly all actives have a fitted effect of over 60% in size
Target sequence (P51450 whole entry, looked up, the tested form may be a part): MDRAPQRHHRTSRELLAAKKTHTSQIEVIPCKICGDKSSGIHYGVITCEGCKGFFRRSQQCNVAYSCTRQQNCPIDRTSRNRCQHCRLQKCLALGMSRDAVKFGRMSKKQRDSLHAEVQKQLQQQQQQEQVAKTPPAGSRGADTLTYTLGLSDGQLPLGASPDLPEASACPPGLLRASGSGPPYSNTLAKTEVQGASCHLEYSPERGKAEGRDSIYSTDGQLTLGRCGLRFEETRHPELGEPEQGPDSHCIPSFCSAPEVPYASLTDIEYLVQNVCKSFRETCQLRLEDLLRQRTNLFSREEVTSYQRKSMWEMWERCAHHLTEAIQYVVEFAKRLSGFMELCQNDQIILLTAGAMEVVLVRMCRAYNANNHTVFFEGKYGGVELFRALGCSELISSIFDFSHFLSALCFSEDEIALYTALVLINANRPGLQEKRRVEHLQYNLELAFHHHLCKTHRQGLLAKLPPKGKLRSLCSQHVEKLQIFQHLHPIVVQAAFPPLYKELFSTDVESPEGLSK
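Stably transfected Drosophila Schneider cells are the test system, with ROR gamma fused to Gal4 and luciferase under UAS control; luminescence is read after 20 hr of 700 uM copper sulfate induction at ambient temperature.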
LDHA block – LDHA (human) enzyme inhibition; P00338; purified LDHA, NADH/diaphorase-resazurin fluorescence; stronger effect = lower value; activity change, % (values are at about 110 or 230 µM); 480,000 compounds, 0.15% hits; AID 1347041; in the data active = activity change below about -30%; inconclusive = mostly about -25% to -30%;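 note: plate controls were DMSO wells for no effect and wells without enzyme for full effect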
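Remaining NADH was detected by diaphorase (0.133 mg/mL) converting 37 µM resazurin to fluorescent resorufin, read at 0 and 20 minutes. The preceding 5-minute room-temperature reaction used 2 nM LDHA, 0.2 mM sodium pyruvate and 0.06 mM NADH at pH 7.4.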
DT40 TDP1 no CPT – qHTS for Inhibitors of human tyrosyl-DNA phosphodiesterase 1 (TDP1): qHTS in cells in absence of CPT; 420,000 compounds, 15% hits; DT40 Tdp1-/- hTDP1 cells, no CPT, ATP luminescence, 48 h; Potency, µM (doses to about 46.2 µM), without a hit: top-dose activity change, negative = growth inhibition, usual class: inhibitors; note: potency is the fitted concentration of half-maximal effect; nearly all actives have a fitted effect of over 55% in size
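Cells were dispensed at 400 per well, compounds added by pin tool, plates incubated ≥48 hr at 37 °C, then CellTiter-Glo added for 30 min at room temperature before luminescence reading. Line: DT40 Tdp1-/- complemented with hTDP1; camptothecin omitted.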
Starred values were filed as active, the others as inactive; ? = inconclusive; · = no result shown. Unless noted, calls come from the whole dose curve; as a rule, active = well fitted curve in the direction sought with a large enough effect; inconclusive = small, poorly fitted or top-dose-only effect, or another doubt; inactive = no such curve, though single readings can be large; an effect the other way counts as inactive or inconclusive. Unless noted, % is set by controls: 0 for no effect and ±100 for the full control effect.

SMILES	IL1B secr inh	TDP1 cell CPT	Gal4-VP16 FLuc	RORg inh	LDHA block	DT40 TDP1 no CPT
CCOc1ccc2c(c1)C(C)=CC(C)(C)N2S(=O)(=O)c1ccc(C)cc1	26	?	?	4µM*	-1	6.5µM*
Cc1ccccc1C1NC(=O)c2c(sc3c2CCN(Cc2ccccc2)C3)N1 (stereo not given)	·	·	·	·	2	·
Cn1c(=O)c2c(ncn2CCC(=O)NC(C)(C)C)n(C)c1=O	·	·	·	·	2	·
CC(=O)c1cc(Cl)ccc1OC(=O)c1ccco1	13	3%	3%	-13%	0	-13%
CCCS(=O)(=O)Nc1cc(-c2cn3cccc(C)c3n2)ccc1C	·	?	·	·	-2	18µM*
Cc1cc(OCC(=O)Nc2ccccc2C(N)=O)c2c(C)cc(=O)oc2c1	-12	?	3%	-3%	-9	23µM*
O=C(NC1CCCCC1)C(c1ccco1)N(C(=O)c1csnn1)c1ccc(Cl)cc1 (stereo not given)	-3	?	-6%	10%	-3	?
Cc1ccc(NC(=O)CN2C(=O)c3cccnc3Oc3ccc(Cl)cc32)cc1	·	21µM*	·	·	-6	29µM*
Cc1ccc2c(CNCc3cccc(Cl)c3)c(C(=O)O)n(Cc3ccc(F)cc3Cl)c2c1	·	3.3µM*	·	·	-6	3.3µM*
N#C/C(N=Nc1ccccc1O)=N\Nc1ccccc1O	?	21µM*	·	·	15	23µM*
O=C(NCCN1CCC(n2c(=O)[nH]c3ccccc32)CC1)c1ccc(F)cc1	?	?	·	·	0	?
Cc1cc(OCCCCCNCCO)ccc1Cl	-18	15µM*	-16%	20%	2	16µM*
COC(=O)C1=CN(c2ccc(OC)cc2)C(N)=C(C#N)C1c1ccccc1F (stereo not given)	25	10µM*	·	·	2	13µM*
CCN(CC)C(=O)Oc1ccc2c(=O)c(-c3ccc(OC)cc3)coc2c1	-60*	?	-8%	21%	-2	23µM*
O=C(Nc1ccc(Cl)c(S(=O)(=O)N2CCCC2)c1)c1n[nH]c(=O)c2ccccc12	·	·	·	·	-3	·
CC(CCc1ccccc1)NC(=O)CN1CCN(Cc2ccccc2)C1=O (stereo not given)	-1	?	-6%	22%	-3	?
COc1ccc(N2CCN(CCCNC(=O)C3COc4ccccc4C3)CC2)cc1 (stereo not given)	·	12µM*	·	·	8	16µM*
CCOC(=O)C1CCCN(C(=O)c2ccc(Cn3c(=S)[nH]c4cc(C(=O)OC)ccc4c3=O)cc2)C1 (stereo not given)	-2	?	25%	-32%	-8	26µM*
COc1ccc(OCc2cccc(C(=O)O)c2)cc1	1	?	?	1.8µM*	-1	?
COc1cc(OC)c(C(=O)Nc2cc(Cl)ccc2-n2cncn2)cc1OC	-26	?	·	·	-5	?
COc1ccc(Cl)cc1-n1nnc(C(=O)Nc2cc(C)ccc2C)c1C	·	·	·	·	-1	·
O=C(Nc1ccc2c3c(cccc13)CC2)c1cccc(I)c1	·	·	·	·	3	·
COc1ccc(C(Nc2cc(C)ccn2)c2ccc3ccc(C)nc3c2O)cc1 (stereo not given)	5	?	3.5µM*	2.5µM*	3	?
COc1ccc(N2CCN(C(=O)CCCn3c(=S)[nH]c4cc5c(cc4c3=O)OCO5)CC2)cc1	-16	-20%	?	7.1µM*	0	-6%
Cn1cc(Cl)c(C(=O)NC2CCCCCC2)n1	-4	-13%	24%	-4%	-4	-12%
SMILES	IL1B secr inh	TDP1 cell CPT	Gal4-VP16 FLuc	RORg inh	LDHA block	DT40 TDP1 no CPT
O=C(Nc1ccc(CN2CCOCC2)cc1)c1cc(Br)ccc1Cl	-51*	-28%	8%	1%	-3	?
Cc1cc(C(F)(F)F)nn1CC(=O)Nc1c(F)cc(F)cc1Br	·	·	·	·	1	·
CCc1nnc(N/N=C/c2cccs2)n1N	0	26µM*	13µM*	?	39	?
Cc1cc(S(=O)(=O)N2CCN=C2c2ccccc2)ccc1F	-8	-16%	?	-34%	-8	-10%
COc1cccc(Cn2c(=O)n(CC3CCC(C(=O)N4CCCC4)CC3)c(=O)c3sccc32)c1 (stereo not given)	·	·	·	·	2	·
O=C(CCCCCCCC(=O)N/N=C/c1ccc(Cl)cc1)N/N=C/c1ccc(Cl)cc1	·	·	·	·	2	·
COc1ccc(-c2coc3cc(OC(C)=O)ccc3c2=O)cc1	·	·	·	·	-1	·
FC(F)(F)c1cc(-c2ccco2)nc2c(-c3cccc(Cl)c3)cnn12	·	·	·	·	4	·
C=Cc1ccc(Cn2c(C)c(C(=O)NCc3ccc(C#N)cc3)sc2=O)cc1	?	16µM*	·	·	0	16µM*
COc1ccc(NC(=O)CSc2nc(N3CCOCC3)c3c(c2C#N)CCCC3)c(OC)c1	·	·	·	·	8	·
COc1c(C)cc(C(O)c2ncc(-c3ccccc3)[nH]2)cc1C (stereo not given)	-60*	?	·	·	-11	?

High-throughput results from PubChem.
